# This is a sample that favours compounds with a hit; in the whole collection about 3.1% have one here.
# DRD3 antagonist – D3 dopamine receptor (human) antagonism | max response, negative = inhibition, % | D3R cells, DiscoveRx beta-arrestin luminescence, antagonist mode; hits give low values | actives 2.5% (n = 360,000); in the data active = max response below about -50%; inconclusive = no clear call, values can overlap the other calls; note: % is set by controls: 0 for no effect and ±100 for the full control effect
# Target sequence (P35462 whole entry, looked up): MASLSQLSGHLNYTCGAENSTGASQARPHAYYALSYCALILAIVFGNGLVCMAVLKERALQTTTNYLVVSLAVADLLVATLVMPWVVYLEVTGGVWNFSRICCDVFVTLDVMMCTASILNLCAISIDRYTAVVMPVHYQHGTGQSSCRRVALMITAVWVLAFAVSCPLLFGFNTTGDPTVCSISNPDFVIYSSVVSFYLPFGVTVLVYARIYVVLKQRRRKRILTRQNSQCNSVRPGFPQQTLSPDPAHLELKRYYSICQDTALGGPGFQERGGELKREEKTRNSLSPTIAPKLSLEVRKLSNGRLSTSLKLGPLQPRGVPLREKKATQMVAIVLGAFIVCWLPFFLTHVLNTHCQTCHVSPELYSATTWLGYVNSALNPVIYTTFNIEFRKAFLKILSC
#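 Cells plated overnight at 1500 cells/well, then exposed to library compounds with dopamine controls for 90 minutes at 37 degrees C. DiscoveRx reagent added for 30–60 minutes at room temperature; luminescence read, quantitative HTS format.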
# uPA surface inh – cell surface uPA generation inhibition; actives 0.31% (n = 330,000); cell surface uPA generation assay, qHTS; Potency, µM (doses to about 38.3 µM), inactives show at the top dose activity change, negative = inhibition, actives largely listed as inhibitors; active = well fitted inhibition curve with a large enough effect; inconclusive = small, poorly fitted or top-dose-only effect; inactive = no such curve, though single readings can be large or run the other way; tested in mouse RAW 264.7 cells; note: potency is the fitted concentration of half-maximal effect; % is set by controls: 0 for no effect and ±100 for the full control effect; nearly all actives have a fitted effect of over 55% in size
# RGS4 inhibitor – inhibitors of human regulator of G protein signaling 4 | Transcreener GDP fluorescence polarization, RGS4-accelerated GTP hydrolysis | Potency, µM (doses to about 114 µM), without a hit: top-dose activity change, negative = inhibition, most hits filed as inhibitors | actives 0.039% (n = 390,000) | AID 504845; active = well fitted inhibition curve with a large enough effect; inconclusive = small, poorly fitted or top-dose-only effect; inactive = no such curve, though single readings can be large or run the other way; note: potency is the fitted concentration of half-maximal effect; % is set by controls: 0 for no effect and ±100 for the full control effect; nearly all actives have a fitted effect of over 75% in size
#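 MLSMR compounds (23 nl, pin-transferred) preincubated 10 min at room temperature with a 500nM (2x) first reagent, then RGS4 at 900nM (2x) plus Transcreener GDP mix added; fluorescence polarization (620/688 nm) read before and after 90 min at 30 °C.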
# DRD3 agonist – D3 dopamine receptor (human) agonism; P35462; D3R DiscoveRx beta-arrestin cells, luminescence, 90 min; max activation, %; actives 0.58% (n = 410,000); in the data active = max activation above about 30%; note: 0% is about no effect
#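 Agonist mode: compounds and dopamine controls were applied to plated cells for 90 min at 37 degrees C after an overnight attachment at 1500 cells/well. Luminescent read-out followed 30 - 60 minutes at room temperature with DiscoveRx detection reagent.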
# * marks the source's active call; other numbers are inactive results; i = inactive; ? = inconclusive; · = not tested or not shown; [ ] = remark or other dose.
SMILES,DRD3 antagonist,uPA surface inh,RGS4 inhibitor,DRD3 agonist
O=C(c1cc(-c2ccc3c(c2)OCO3)on1)N1CCN(c2ccccc2)CC1,56,·,-4%,53*
Cc1cc(C)cc(C(O)c2ncc(-c3ccc4ccccc4c3)[nH]2)c1 (configuration not stated),-56*,·,·,-12
COc1ccccc1N1CCN(C(=O)CCc2ccccc2)CC1,6,2%,19%,5
COCc1cc(C)nc2sc3c(c12)NC(c1ccc(NC(C)=O)cc1)N(c1ccc(C)cc1)C3=O (configuration not stated),·,·,19%,3
C[C@H](O)[C@@H]1CN2CCc3c([nH]c4ccccc34)[C@@H]2C[C@@H]1N(C)C(=O)NC1CCCCC1,-58*,·,·,-15
O=Nc1nc2ncccn2c1-c1ccccc1,-57*,-11%,?,-14
O=C(O)COc1cccc(-c2ocnc2-c2nc(-c3ccccc3)c(-c3ccccc3)o2)c1,·,·,i,·
CC1(C)CC(=O)c2cc(C(=O)Nc3ccc(Br)cc3)c(=O)n(-c3ccc(Cl)cc3)c2C1,·,·,0%,52*
CN(C)CC/C=C1\c2cc(Cl)ccc2Sc2cc(F)c(F)cc21,-104*,-18%,-13%,-18
Cc1cccc(-c2nc(CSCC(=O)NCCc3ccc(Cl)cc3)c(C)o2)c1,·,·,6%,1
CC(CN(C)C)CN1c2ccccc2S(=O)(=O)c2ccccc21 (configuration not stated),·,·,·,-11
COc1cccc(CCNC(=O)Cn2c(-c3cccs3)cc3ccccc32)c1,·,·,23%,-1
CCC12CN3CC(C)(CN(C1)C3c1ccc(O)cc1O)C2=O (configuration not stated),·,·,-10%,2
COc1cc(/C=C2\COC/C(=C\c3ccc(O)c(OC)c3)C2=O)ccc1O,-90*,-15%,-48%,-27
CCOc1cccc(OCCOCCN(C)Cc2ccccc2)c1,-64*,12%,-9%,-11
CC(=O)c1ccc(S(=O)(=O)NCC(=O)N2CCN(C/C=C/c3ccccc3)CC2)cc1,-11,-5%,-46%,43*
CNCCCNC(=O)c1ccc(/C=N/O)nc1,1,3%,8%,-3
Cc1cc(SCc2ccc([N+](=O)[O-])cc2)nc(=O)[nH]1,18,-2%,-39%,1
COc1ccc(C2=NOC(Cn3nc(C(=O)NCc4cccc(Br)c4)cc3-c3ccccc3)C2)cc1 (configuration not stated),34,4%,4%,2
O=C(COC(=O)c1ccc2c(c1[N+](=O)[O-])C(=O)c1ccccc1C2=O)NC1CC1,-64*,-10%,-14%,-9
CSc1nc(N)c2c3c(sc2n1)CN(C)CC3,-52*,-5%,14%,4
CNc1nc(-c2ccccc2)nnc1C(F)(F)F,0,-6%,-18%,4
Cc1nnc(NC(=O)Oc2ccccc2)s1,-16,13%,-17%,-21
Cc1ccccc1NC1=C/C(=N\S(=O)(=O)c2cccs2)c2ccccc2C1=O,-112*,-12%,-21%,-19
O=C1C=CC(O)(c2cc(=O)c3c(O)cc(O)cc3o2)C=C1,-80*,36%,?,-32
SMILES,DRD3 antagonist,uPA surface inh,RGS4 inhibitor,DRD3 agonist
CCOCCOC(=O)c1[nH]c2c(c1C)C(=O)CC(c1ccc(OC)c(OC)c1)C2 (configuration not stated),26,-2%,-11%,13
Cc1ccc(-n2nc3c(N4CCC(C(=O)N5CCCCC5)CC4)nnc(C)c3c2C)cc1,·,·,26%,-3
Cn1ccc2c(OCC(=O)NCc3ccccc3Cl)cccc2c1=O,·,·,-25%,3
O=C(Cc1ccccc1)NC1CC(=O)N(c2ccc3c(c2)OCCO3)C1 (configuration not stated),·,·,10%,5
Cc1ccc(C(C[N+](=O)[O-])c2c(C)[nH]n(-c3ccccc3)c2=O)cc1 (configuration not stated),-63*,-13%,-94%,-36
Cc1cc(NC(=O)c2cccc(C(=O)Nc3cc(C)on3)n2)no1,-24,-4%,-2%,-7
COc1ccc(-c2cc3ccccc3n2CC(O)Cn2nc(C)cc2C)cc1 (configuration not stated),?,0%,-25%,-14
CCOc1ccc(CCNC(=O)CSc2nc3ccccc3nc2Cc2ccc(C)cc2)cc1OCC,·,·,10%,3
CCNc1nc(SCC(N)=O)nc2sc3c(c12)CCN(C)C3,0,2%,-18%,-7
CC(=O)N1N=C(c2cccs2)CC1c1cccc([N+](=O)[O-])c1 (configuration not stated),-60*,?,19%[56.9 µM],-12
Cc1ccc(Oc2nc3c(c(=O)n(Cc4ccccc4)c(=O)n3C)n2C)cc1C,·,·,7%,35*

# Compound activity (PubChem BioAssay)
